# Data: PubChem BioAssay (EPA / NIEHS)
# Inconclusive results are not listed. The source made the active and inactive calls. How the source made its calls: active means hit-call score of the fitted dose curve at least 0.9, where 1 is the maximum; inconclusive means response in the unintended direction; inactive means score below 0.9.
# Columns and labels:
# [1] = Tanguay_ZF_120hpf_ActivityScore_legacy: (Legacy) Oregon State University Tanguay Lab 120 Hour Post-fertilization zebrafish Assay Score for Activity (AID 2283742);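 on AC50: dechorionated Tropical 5D wild-type zebrafish embryos held singly per well; static exposure from 6 hpf until 120 hpf at 28 °C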
# Method in brief: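 Dechorionated Tropical 5D embryos, one per well from 6 hpf, statically exposed to 120 hpf at 28 °C in 0.64% DMSO. Mortality and malformations scored binary by brightfield microscopy; activity score combines 18 endpoints, fitted positively versus DMSO.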
# [2] = ACEA_AR_agonist_AUC_viability: ACEA Biosciences xCELLigence Real-Time Cell Analysis on Androgen Receptor Agonism for Viability (AID 2283775);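 on AC50: viability read 80 hours after compound addition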
# Method in brief: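 Real-time impedance tracking of 22Rv1 growth, readings every 5 min for 5 h then hourly; area-under-curve viability endpoint at 80 hours, relative to DMSO. Compounds at eight concentrations, 1:4 steps, top 100 uM, n = 2.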
# [3] = ACEA_AR_antagonist_AUC_viability: ACEA Biosciences xCELLigence Real-Time Cell Analysis on Androgen Receptor Antagonism for Viability (AID 2283776);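 further: 22Rv1 human prostate cancer cells growing on impedance electrode plates; hits lower the growth signal relative to DMSO meaning cytotoxicity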
# Method in brief: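 Real-time electrical impedance tracks 22Rv1 proliferation after continuous compound exposure (top 100 uM final, 1:4 steps, 8 concentrations). The 80 h area-under-curve serves as the cytotoxicity readout relative to DMSO.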
# [4] = target: Luciferin 4-monooxygenase (Photinus pyralis) (UniProt P08659); experiment: CCTE_Simmons_QuantiLum_inhib_2: CCTE's Firefly Luciferase Inhibition Assay, Simmons Lab (AID 2283767)
# Chain of Luciferin 4-monooxygenase (Photinus pyralis) (P08659 whole entry, looked up): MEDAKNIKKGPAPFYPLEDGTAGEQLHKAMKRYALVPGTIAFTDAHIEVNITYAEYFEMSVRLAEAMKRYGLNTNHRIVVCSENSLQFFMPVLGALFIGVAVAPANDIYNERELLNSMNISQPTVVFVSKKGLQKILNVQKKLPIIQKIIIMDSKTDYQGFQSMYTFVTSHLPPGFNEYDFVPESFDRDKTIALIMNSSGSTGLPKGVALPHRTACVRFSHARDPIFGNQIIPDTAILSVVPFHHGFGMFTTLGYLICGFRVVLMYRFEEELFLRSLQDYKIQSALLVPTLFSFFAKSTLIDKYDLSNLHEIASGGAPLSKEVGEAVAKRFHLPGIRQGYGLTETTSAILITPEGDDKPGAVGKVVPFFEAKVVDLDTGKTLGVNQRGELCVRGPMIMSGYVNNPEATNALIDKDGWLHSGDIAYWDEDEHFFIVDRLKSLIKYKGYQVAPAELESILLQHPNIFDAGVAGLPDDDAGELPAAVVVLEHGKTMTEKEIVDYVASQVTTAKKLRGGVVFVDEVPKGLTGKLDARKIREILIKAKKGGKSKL
# Method in brief: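 Cell-free recombinant firefly luciferase (5 ng/well) in 200mM potassium phosphate with 1 mg/ml BSA, 30 min at 37C with 8 concentrations from 5 nM to 87.5 uM [final], 0.5% DMSO. Luminescence read after D-luciferin (150uM)/dATP (147uM) reagent injection, pH 7.8; triplicates.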
# [5] = tested on: Thyroperoxidase (TPO), gene 445522; experiment: CCTE_Simmons_GUA_TPO: CCTE's Guaiacol Assay for Thyroperoxidase (TPO) Inhibition, Simmons Lab (AID 2283750)
# Method in brief: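 Porcine thyroid microsomes (25 ug) in 200mM potassium phosphate, preincubated 30 s at 37C with compound (8 concentrations, 5 nM–87.5 uM) and 35mM guaiacol; 1mM H2O2 starts reaction. Absorbance change at 450nm over first 80 s; loss of signal versus DMSO, three replicates.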
structure (smiles),measurement,setting,value
CCCc1ccccc1,outcome,[1],inactive
same,outcome,[2],inactive
same,outcome,[3],inactive
CCOC(N)=O,outcome,[1],inactive
same,outcome,[2],inactive
same,outcome,[3],inactive
c1ccc(C(O[C@@H]2CCCN(CCc3ccc4c(c3)OCO4)C2)c2ccccc2)cc1,AC50,[1],36.3 µM (active)
same,AC50,[2],41.3 µM (active)
same,AC50,[3],58.3 µM (active)
Cc1cccc(O)c1C,outcome,[4],inactive
same,outcome,[3],inactive
COCc1nnc(-c2ccc[n+]([O-])c2)n1-c1c(Cl)c(Cl)cc2[nH]c(=O)c(=O)[nH]c12,outcome,[1],inactive
same,outcome,[2],inactive
same,outcome,[3],inactive
OC(CCl)CCl,outcome,[1],inactive
same,outcome,[2],inactive
same,outcome,[3],inactive
c1ccc2ncccc2c1,outcome,[1],inactive
same,outcome,[2],inactive
same,outcome,[3],inactive
Cc1nccn1-c1ccc(Sc2cccc(C3(C(N)=O)CCOCC3)c2)cc1,outcome,[1],inactive
same,AC50,[2],25.5 µM (active)
same,AC50,[3],24 µM (active)
NC(N)=O,outcome,[1],inactive
same,outcome,[2],inactive
same,outcome,[3],inactive
CC1(C)C(=O)N(Cl)C(=O)N1Cl,outcome,[1],inactive
OCc1ccccc1,outcome,[1],inactive
same,outcome,[2],inactive
same,outcome,[3],inactive
Cc1ccc(S(=O)(=O)NC(=O)NN2CCCCCC2)cc1,outcome,[1],inactive
same,outcome,[4],inactive
same,outcome,[3],inactive
COc1cc(C(C)C)c2c(c1)S(=O)(=O)N(COc1cc(=O)n3cccc(OCCN4CCCCC4)c3n1)C2=O,AC50,[1],7.72 µM (active)
same,AC50,[2],22.3 µM (active)
same,AC50,[3],16.8 µM (active)
NNC(=O)c1ccncc1,outcome,[1],inactive
same,AC50,[5],20.7 µM (active)
same,outcome,[4],inactive
same,outcome,[3],inactive
CNC(C)=O,outcome,[1],inactive
same,outcome,[2],inactive
same,outcome,[3],inactive
CC(C)CC(C)O (stereo unspecified),outcome,[1],inactive
same,outcome,[2],inactive
same,outcome,[3],inactive
CCCCCOC(C)=O,outcome,[1],inactive
OCCOCCOCCO,outcome,[1],inactive
same,outcome,[3],inactive
C=CN1CCCC1=O,outcome,[1],inactive
same,outcome,[3],inactive
